Experimental data taken from ChEMBL document CHEMBL1961873, “Compounds: GSK PKIS; Assays: Nanosyn kinase panel” (2012).

Assays:
[1] = biological target: Tyrosine-protein kinase SYK (Homo sapiens) (UniProt P43405); conditions: at 1 µM
[2] = biological target: T1, Tyrosine-protein kinase Tec (Homo sapiens) (UniProt P42680); conditions: at 0.1 µM
T1 sequence (whole entry): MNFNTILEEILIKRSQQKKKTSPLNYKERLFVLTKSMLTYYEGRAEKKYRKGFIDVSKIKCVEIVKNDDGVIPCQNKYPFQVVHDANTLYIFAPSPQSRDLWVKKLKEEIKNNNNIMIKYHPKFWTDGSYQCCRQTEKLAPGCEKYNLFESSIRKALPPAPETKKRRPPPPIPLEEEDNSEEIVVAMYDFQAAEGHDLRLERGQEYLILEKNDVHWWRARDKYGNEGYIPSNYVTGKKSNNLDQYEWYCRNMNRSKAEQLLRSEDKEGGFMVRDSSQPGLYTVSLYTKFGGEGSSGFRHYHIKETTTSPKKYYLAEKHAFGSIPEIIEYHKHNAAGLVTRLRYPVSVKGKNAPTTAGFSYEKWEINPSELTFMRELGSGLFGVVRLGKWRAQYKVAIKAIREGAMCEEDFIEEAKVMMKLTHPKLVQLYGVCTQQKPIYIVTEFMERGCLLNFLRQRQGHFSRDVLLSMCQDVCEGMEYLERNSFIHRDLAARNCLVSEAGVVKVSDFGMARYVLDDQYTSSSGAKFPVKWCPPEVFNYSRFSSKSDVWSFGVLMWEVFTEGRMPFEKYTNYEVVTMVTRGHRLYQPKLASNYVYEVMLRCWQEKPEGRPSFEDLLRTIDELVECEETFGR

[3] = biological target: T1, Tyrosine-protein kinase Tec (Homo sapiens); conditions: at 1 µM
[4] = biological target: Angiopoietin-1 receptor (Homo sapiens) (UniProt Q02763); conditions: at 0.1 µM
Chain of Angiopoietin-1 receptor (Homo sapiens) (Q02763 whole entry): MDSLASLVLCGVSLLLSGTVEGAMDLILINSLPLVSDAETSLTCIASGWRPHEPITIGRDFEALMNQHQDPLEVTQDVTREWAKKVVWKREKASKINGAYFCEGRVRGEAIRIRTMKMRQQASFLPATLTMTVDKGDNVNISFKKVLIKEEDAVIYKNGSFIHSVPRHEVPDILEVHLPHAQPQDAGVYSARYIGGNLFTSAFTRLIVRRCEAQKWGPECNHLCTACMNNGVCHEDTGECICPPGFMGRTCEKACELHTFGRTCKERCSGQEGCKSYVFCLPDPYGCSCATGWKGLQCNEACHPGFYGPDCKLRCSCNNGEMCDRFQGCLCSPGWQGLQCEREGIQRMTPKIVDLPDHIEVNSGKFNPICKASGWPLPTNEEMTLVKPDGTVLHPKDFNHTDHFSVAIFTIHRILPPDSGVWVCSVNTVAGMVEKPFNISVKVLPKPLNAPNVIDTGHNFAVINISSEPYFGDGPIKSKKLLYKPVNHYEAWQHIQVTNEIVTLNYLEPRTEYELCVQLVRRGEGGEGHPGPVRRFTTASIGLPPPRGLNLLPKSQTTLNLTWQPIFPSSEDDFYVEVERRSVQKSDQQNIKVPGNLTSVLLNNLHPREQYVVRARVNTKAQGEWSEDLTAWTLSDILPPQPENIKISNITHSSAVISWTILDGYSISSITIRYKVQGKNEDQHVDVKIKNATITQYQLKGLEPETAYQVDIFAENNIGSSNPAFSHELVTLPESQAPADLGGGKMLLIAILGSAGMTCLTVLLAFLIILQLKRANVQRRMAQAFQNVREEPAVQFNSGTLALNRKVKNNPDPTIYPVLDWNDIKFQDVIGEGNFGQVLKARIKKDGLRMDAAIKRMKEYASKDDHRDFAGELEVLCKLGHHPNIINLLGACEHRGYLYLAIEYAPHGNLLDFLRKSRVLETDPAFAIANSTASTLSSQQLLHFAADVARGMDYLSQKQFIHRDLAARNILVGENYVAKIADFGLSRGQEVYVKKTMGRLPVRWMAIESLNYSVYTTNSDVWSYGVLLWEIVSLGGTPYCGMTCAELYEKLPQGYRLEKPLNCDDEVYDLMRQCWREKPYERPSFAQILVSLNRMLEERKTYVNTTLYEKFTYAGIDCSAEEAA

[5] = biological target: Angiopoietin-1 receptor (Homo sapiens) (UniProt Q02763); conditions: at 1 µM
[6] = biological target: T2, Non-receptor tyrosine-protein kinase TNK1 (Homo sapiens) (UniProt Q13470); conditions: at 0.1 µM
T2 sequence (whole entry): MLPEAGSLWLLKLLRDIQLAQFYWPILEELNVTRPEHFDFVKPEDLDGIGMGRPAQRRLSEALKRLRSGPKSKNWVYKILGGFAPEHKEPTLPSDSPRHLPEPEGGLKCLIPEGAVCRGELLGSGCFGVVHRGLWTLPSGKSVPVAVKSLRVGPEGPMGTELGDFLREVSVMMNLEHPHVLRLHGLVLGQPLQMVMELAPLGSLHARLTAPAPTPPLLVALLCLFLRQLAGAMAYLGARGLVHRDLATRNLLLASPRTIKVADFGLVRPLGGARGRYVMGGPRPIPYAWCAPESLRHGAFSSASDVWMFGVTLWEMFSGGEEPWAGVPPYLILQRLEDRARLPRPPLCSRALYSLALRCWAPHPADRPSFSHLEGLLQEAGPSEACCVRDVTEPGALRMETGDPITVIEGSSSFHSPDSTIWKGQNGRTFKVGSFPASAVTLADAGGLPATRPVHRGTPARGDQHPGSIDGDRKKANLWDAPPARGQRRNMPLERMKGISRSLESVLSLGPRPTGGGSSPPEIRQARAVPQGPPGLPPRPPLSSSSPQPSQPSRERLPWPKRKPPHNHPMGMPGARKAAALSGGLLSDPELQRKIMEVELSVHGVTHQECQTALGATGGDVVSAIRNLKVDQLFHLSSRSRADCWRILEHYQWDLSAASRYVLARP

[7] = biological target: T2, Non-receptor tyrosine-protein kinase TNK1 (Homo sapiens); conditions: at 1 µM
[8] = biological target: Activated CDC42 kinase 1 (Homo sapiens) (UniProt Q07912); conditions: at 0.1 µM
[9] = biological target: Activated CDC42 kinase 1 (Homo sapiens) (UniProt Q07912); conditions: at 1 µM
[10] = biological target: High affinity nerve growth factor receptor (Homo sapiens) (UniProt P04629); conditions: at 0.1 µM
Chain of High affinity nerve growth factor receptor (Homo sapiens) (P04629 33-796 limits assumed): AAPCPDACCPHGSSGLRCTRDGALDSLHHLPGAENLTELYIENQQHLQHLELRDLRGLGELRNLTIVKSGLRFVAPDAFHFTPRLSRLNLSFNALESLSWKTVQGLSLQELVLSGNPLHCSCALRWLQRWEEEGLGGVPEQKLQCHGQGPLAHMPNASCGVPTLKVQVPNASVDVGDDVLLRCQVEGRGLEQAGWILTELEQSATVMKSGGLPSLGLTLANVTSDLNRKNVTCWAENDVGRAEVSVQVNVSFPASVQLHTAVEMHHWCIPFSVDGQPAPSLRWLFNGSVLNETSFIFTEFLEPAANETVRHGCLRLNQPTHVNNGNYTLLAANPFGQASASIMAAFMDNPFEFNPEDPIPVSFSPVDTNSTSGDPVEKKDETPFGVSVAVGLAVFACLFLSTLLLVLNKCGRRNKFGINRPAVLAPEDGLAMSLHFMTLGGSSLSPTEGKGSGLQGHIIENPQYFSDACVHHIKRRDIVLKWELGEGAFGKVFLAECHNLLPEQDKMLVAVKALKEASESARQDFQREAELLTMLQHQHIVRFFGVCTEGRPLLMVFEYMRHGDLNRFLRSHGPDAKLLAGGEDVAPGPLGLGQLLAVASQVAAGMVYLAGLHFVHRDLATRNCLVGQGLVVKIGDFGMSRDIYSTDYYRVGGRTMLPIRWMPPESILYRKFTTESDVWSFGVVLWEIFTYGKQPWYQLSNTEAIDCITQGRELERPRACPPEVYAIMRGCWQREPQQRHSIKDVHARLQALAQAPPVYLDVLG

[11] = biological target: High affinity nerve growth factor receptor (Homo sapiens) (UniProt P04629); conditions: at 1 µM
[12] = biological target: BDNF/NT-3 growth factors receptor (Homo sapiens) (UniProt Q16620); conditions: at 0.1 µM
Chain of BDNF/NT-3 growth factors receptor (Homo sapiens) (Q16620 32-822 limits assumed): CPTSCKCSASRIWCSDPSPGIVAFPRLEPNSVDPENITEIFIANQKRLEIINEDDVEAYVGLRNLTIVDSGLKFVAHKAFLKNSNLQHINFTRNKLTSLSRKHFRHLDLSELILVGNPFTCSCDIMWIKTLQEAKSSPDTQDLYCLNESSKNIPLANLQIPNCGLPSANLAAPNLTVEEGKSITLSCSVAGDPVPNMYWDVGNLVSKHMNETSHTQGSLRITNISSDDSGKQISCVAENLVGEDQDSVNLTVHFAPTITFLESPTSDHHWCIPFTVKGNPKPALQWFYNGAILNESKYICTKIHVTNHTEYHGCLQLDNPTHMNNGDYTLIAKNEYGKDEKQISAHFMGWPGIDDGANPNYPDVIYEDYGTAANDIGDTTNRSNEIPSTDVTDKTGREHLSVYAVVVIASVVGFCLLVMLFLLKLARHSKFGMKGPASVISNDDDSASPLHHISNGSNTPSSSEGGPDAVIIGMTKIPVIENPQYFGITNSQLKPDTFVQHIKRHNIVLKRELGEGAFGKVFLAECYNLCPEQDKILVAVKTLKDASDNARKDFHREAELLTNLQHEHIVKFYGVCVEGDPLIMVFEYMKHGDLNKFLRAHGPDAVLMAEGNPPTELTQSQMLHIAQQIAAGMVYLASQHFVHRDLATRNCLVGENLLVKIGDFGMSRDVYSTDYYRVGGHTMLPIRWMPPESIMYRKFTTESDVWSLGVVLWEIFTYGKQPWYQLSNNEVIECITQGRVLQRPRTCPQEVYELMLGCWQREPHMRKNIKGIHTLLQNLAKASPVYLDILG

[13] = biological target: BDNF/NT-3 growth factors receptor (Homo sapiens) (UniProt Q16620); conditions: at 1 µM
[14] = biological target: NT-3 growth factor receptor (Homo sapiens) (UniProt Q16288); conditions: at 0.1 µM
Chain of NT-3 growth factor receptor (Homo sapiens) (Q16288 32-839 limits assumed): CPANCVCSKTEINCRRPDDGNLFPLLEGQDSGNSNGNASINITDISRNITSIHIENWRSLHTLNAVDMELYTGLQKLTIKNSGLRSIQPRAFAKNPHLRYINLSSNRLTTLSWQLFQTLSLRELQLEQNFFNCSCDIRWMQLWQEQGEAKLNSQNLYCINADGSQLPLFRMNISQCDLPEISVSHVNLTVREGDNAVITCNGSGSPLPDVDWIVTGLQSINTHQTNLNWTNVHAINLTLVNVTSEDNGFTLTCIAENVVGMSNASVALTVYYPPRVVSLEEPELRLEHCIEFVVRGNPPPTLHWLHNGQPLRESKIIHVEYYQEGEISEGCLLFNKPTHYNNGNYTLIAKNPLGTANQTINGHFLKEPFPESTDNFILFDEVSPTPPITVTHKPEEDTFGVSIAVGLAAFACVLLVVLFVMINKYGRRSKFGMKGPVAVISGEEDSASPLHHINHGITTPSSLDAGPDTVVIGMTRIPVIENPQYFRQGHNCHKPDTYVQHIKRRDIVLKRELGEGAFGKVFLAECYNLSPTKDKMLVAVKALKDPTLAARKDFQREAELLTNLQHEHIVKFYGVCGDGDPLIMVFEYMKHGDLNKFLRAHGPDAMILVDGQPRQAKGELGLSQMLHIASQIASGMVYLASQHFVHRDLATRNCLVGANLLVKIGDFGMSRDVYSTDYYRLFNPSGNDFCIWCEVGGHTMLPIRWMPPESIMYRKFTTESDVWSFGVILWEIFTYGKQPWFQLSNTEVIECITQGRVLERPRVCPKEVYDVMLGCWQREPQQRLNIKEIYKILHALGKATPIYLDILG

[15] = biological target: NT-3 growth factor receptor (Homo sapiens) (UniProt Q16288); conditions: at 1 µM
[16] = biological target: T3, Tyrosine-protein kinase TXK (Homo sapiens) (UniProt P42681); conditions: at 0.1 µM
T3 sequence (whole entry): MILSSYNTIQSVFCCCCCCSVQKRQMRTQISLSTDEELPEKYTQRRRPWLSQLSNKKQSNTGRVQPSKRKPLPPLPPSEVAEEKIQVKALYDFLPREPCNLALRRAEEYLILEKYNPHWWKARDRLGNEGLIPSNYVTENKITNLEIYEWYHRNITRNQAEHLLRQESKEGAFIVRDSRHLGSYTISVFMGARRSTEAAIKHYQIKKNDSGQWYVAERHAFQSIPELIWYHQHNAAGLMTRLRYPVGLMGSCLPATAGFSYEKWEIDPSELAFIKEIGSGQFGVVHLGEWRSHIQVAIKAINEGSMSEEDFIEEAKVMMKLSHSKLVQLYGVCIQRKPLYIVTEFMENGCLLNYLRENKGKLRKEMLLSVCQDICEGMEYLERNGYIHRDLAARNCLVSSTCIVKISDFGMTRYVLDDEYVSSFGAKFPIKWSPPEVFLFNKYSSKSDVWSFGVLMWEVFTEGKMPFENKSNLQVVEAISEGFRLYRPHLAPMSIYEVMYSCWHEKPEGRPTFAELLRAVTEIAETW

[17] = biological target: T3, Tyrosine-protein kinase TXK (Homo sapiens); conditions: at 1 µM
[18] = biological target: Non-receptor tyrosine-protein kinase TYK2 (Homo sapiens) (UniProt P29597); conditions: at 0.1 µM;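 further: each value is a mean of the inhibition readings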
Chain of Non-receptor tyrosine-protein kinase TYK2 (Homo sapiens) (P29597 whole entry): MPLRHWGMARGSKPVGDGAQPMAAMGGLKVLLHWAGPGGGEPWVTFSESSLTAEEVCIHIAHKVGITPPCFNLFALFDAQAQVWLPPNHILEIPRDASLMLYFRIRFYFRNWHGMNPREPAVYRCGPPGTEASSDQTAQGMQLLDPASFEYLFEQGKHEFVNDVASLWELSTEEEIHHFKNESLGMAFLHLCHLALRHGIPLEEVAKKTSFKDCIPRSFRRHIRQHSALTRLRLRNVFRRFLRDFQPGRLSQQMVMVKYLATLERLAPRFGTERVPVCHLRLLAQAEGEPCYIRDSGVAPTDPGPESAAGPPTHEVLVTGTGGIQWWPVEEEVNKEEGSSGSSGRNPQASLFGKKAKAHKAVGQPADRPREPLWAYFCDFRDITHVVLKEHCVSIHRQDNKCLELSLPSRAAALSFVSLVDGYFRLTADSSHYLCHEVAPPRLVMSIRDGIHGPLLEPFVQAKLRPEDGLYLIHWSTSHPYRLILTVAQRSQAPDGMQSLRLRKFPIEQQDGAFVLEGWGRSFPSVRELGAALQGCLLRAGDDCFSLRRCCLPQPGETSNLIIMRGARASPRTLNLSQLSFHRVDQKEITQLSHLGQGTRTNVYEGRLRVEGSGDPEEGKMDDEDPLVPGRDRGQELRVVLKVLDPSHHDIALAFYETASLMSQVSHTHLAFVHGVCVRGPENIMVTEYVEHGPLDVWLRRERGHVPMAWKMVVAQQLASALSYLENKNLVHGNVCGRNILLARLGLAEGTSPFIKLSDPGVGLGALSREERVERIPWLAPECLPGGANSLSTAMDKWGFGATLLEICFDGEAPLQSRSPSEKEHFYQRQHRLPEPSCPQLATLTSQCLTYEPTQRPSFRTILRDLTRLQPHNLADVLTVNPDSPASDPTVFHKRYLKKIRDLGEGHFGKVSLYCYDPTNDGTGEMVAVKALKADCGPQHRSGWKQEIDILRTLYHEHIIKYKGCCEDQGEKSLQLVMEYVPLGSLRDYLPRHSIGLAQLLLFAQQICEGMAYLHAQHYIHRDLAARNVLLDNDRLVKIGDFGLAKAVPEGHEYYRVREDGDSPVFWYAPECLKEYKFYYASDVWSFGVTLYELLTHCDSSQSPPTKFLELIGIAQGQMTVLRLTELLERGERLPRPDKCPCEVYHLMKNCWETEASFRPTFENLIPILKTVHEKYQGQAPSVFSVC

[19] = biological target: T4, Dual specificity protein kinase TTK (Homo sapiens) (UniProt P33981); conditions: at 1 µM;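 further: reported figures are mean TTK inhibition at 1 µM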
T4 sequence (whole entry): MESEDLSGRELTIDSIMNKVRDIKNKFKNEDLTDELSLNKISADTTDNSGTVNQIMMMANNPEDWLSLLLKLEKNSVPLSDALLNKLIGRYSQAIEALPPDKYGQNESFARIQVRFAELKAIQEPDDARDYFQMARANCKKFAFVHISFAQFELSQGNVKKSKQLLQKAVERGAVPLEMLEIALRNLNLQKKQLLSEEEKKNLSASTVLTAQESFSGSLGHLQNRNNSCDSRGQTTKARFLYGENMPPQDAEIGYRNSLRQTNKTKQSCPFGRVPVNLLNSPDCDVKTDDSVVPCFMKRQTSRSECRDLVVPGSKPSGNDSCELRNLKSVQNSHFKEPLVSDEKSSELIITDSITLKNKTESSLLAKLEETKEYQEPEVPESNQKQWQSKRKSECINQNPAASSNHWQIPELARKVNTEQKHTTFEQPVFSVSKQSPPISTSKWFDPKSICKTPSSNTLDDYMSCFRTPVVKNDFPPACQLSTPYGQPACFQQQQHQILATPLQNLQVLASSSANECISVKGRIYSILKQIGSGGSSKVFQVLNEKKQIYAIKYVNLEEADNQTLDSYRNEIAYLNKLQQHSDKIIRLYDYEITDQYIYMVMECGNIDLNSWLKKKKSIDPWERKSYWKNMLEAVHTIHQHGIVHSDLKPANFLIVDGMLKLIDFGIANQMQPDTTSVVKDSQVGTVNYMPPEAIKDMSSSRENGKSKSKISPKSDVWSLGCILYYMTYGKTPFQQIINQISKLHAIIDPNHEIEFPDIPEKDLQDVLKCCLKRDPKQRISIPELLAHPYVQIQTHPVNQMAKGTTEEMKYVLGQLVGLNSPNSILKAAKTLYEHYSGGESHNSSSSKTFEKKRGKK

[20] = biological target: T5, Aurora kinase A (Homo sapiens) (UniProt O14965); conditions: at 0.1 µM;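 further: each reported value is a mean percent inhibition of Aurora-A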
T5 sequence (whole entry): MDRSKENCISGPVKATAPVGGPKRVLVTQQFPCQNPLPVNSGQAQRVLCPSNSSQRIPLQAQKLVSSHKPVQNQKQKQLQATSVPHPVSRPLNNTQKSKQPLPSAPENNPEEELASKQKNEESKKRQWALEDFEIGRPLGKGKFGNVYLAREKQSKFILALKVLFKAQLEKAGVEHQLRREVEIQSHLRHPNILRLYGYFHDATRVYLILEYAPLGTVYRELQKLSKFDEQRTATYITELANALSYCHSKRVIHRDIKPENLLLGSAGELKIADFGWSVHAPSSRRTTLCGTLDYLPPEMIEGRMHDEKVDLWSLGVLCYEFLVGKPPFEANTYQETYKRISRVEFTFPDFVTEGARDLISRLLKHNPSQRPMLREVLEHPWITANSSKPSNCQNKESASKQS

SMILES	inhibition [1] [%]	inhibition [2] [%]	inhibition [3] [%]	inhibition [4] [%]	inhibition [5] [%]	inhibition [6] [%]	inhibition [7] [%]	inhibition [8] [%]	inhibition [9] [%]	inhibition [10] [%]	inhibition [11] [%]	inhibition [12] [%]	inhibition [13] [%]	inhibition [14] [%]	inhibition [15] [%]	inhibition [16] [%]	inhibition [17] [%]	inhibition [18] [%]	inhibition [19] [%]	inhibition [20] [%]
CNC(=O)c1cc(-c2ccc(F)cc2)cc(-c2ccc(S(=O)(=O)N3CCCC3)cc2)c1N	0.73	2.93	3.29	2.3	2.3	2.65	2.41	0.47	1.54	1.97	2.94	2.22	2.48	2.53	2.33	2.21	2.22	-3.89	3.8	0.79
O=C(Nc1n[nH]c2cc(-c3ccc(F)cc3)ccc12)C1CC1	1.05	3.06	4.11	1.89	6.64	0.9	5.38	0.53	1.19	4.77	4.23	2.53	5.87	2.91	7.26	2.11	3.11	-5.76	3.14	2.98
CCn1c(-c2nonc2N)nc2ccccc21	0.1	3.65	7.35	0.56	-0.01	2.77	4.19	1.12	2.47	3.39	2.11	1.05	-0.82	0.03	0.89	3.75	6.72	-1.66	7.51	2.42
COc1ccc(-c2nn3ncccc3c2-c2ccnc(Nc3ccc4c(c3)OCCO4)n2)cc1	-0.41	1.33	11.9	8.07	45.9	6.95	51.1	-0.12	3.47	0.04	20.2	1.61	18.7	-1.55	6.72	-0.79	3.19	-1.16	11.6	18.5
